Consider five compounds from PubChem BioAssay.

Active and inactive are the calls of the source.

Experiment [1] is described as follows: small molecules captured by biotinylated probe aFSTL3 – biochemical, small-molecule microarray, fluorescence 635/667, stem cell growth factor project, primary screen (AID 1064).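 Note: measures binding of the biotinylated anti-FSTL3 antibody to printed compounds.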 The following applies: higher = more signal.
Experiment [2] can be described thus: binders from COS7 lysate, DM2A8 probe, primary screen, torsin A project, cell lysate, small-molecule microarray, fluorescence 635/667 (AID 1065). The following applies: higher = more signal, COS7 lysate expressing mutant human TOR1A.
Experiment [3] in a line: small molecules captured by biotinylated probe aFGF2 – biochemical, small-molecule microarray, fluorescence 635/667, stem cell growth factor project, primary screen (AID 1067).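 Note: measures binding of biotinylated aFGF2 protein to printed compounds on slides; z-score merges feature fluorescence and signal-to-noise across triplicate slides.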 As to conditions: higher = more signal.
Experiment [4] is described as follows: small molecules captured by biotinylated probe aFGF10 – biochemical, small-molecule microarray, fluorescence 635/667, stem cell growth factor project, primary screen (AID 1071).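 Note: score merges 667 nm spot intensity and signal to noise from triplicate slides.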 The following applies: higher = more signal.
The target in experiment [5] is Neurogenic locus notch homolog protein 2 (Homo sapiens) (UniProt Q04721). The experiment can be described thus: small molecules binding Notch2 protein – biochemical, small-molecule microarray, 635 nm fluorescence, stem cell growth factors, primary screen (AID 1073). As to conditions: higher = more signal.
Experiment [6] concerns the target Pro-neuregulin-1, membrane-bound isoform (Homo sapiens) (UniProt Q02297). The experiment can be described thus: small molecules binding neuregulin-1 protein – biochemical, small-molecule microarray, fluorescence 635/667, psychiatric disease protein project, primary screen (AID 1075).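 Note: score combines 667 nm spot fluorescence with signal to noise.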 The following applies: NRG1 binding, 635 nm fluorescence, higher = more signal.
The test system of experiment [7] is Neuregulin-1 EGF-like domain. As to the kind of experiment: small molecules binding NRG1 EGF domain – biochemical, small-molecule microarray, 635 nm fluorescence, primary screen (AID 1081).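 Note: binding of the protein to compounds printed on small-molecule microarray slides.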 The following applies: higher = more signal.
The nature of experiment [8]: FRG1 expression reporter modulators in myotubes – cell-based, C2C12 myotubes, firefly/Renilla luciferase, luminescence, FRG1 inhibition for FSHD, primary screen (AID 1084). As to conditions: FRG1 promoter luciferase, higher = more signal, called active from +8 up or from −8 down.
A short description of experiment [9]: small molecules captured by biotinylated probe aFST – biochemical, small-molecule microarray, fluorescence 635/667, stem cell growth factor project, primary screen (AID 1086).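 Note: score merges 667 nm fluorescence with signal-to-noise of each printed compound spot.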 As to conditions: higher = more signal.
The nature of experiment [10]: binders of probe aHhip on microarray, primary screen, stem cell growth factor project, biochemical, small-molecule microarray, fluorescence 635/667 (AID 1087).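 Note: score merges spot fluorescence at 667nm with spot signal to noise ratio.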 The following applies: higher = more signal.
Experiment [11] has as its system PRMT1 (protein arginine N-methyltransferase 1). The experiment can be described thus: small molecules binding arginine methyltransferase PRMT1 – biochemical, small-molecule microarray, 635 nm fluorescence, primary screen (AID 1088).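 Note: binding of Prmt1 protein to compounds spotted on small-molecule microarray slides.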 As to conditions: higher = more signal.
A short description of experiment [12]: growth effects on S. cerevisiae YJM789 – YJM789 clinical isolate, OD600, 24 h, basal, primary screen (AID 1089).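 Note: growth of clinical yeast isolate S. cerevisiae YJM 789 seeded 1000 cells per well; test concentration not given here.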 The following applies: higher = more signal, called active from +8 up or from −8 down.
Experiment [13] is described as follows: S. pombe growth modifiers, basal conditions – strain 972, OD600, 24 h, no modulator, primary screen (AID 1090).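 Note: basal condition with compound alone and no growth modifier present; test concentration not given here.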 The following applies: S. pombe 972 growth, higher = more signal, called active from +8 up or from −8 down.
A short description of experiment [14]: budding yeast growth modifiers under rapamycin – strain BY4716, OD600, 96 h, primary screen (AID 1091). Note: test concentration not given here. As to conditions: S. cerevisiae BY4716 + rapamycin, higher = more signal, called active from +8 up or from −8 down.
For experiment [15], the target named is Torsin-1A-interacting protein 2 (Homo sapiens) (UniProt Q8NFQ8). As to the kind of experiment: small molecules binding lysate-expressed LULL1 – cell lysate, human LULL1 lysate, 635/667 nm fluorescence, primary screen (AID 1092).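 Note: probe is lysate of COS7 cells overexpressing human LULL1; score merges per-feature 667 nm fluorescence with signal-to-noise.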 The following applies: small-molecule microarray, hLULL1 lysate binding, 635 nm fluorescence; higher = more signal.
The nature of experiment [16]: optical density change of DRC41 E. coli – strain DRC41, OD650, 24 h, E. coli filamentation project, primary screen (AID 1093).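 Note: MC1000 strain lacking acrAB efflux and sulA so SOS filamentation is blocked; test concentration not given here.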 The following applies: E. coli DRC41 growth, higher = more signal, called active from +8 up or from −8 down.
Experiment [17] in a line: probe aLefty2 binding to arrayed compounds – biochemical, biotinylated probe, 635/667 nm fluorescence, primary screen (AID 1094).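 Note: score merges spot fluorescence near 667 nm with spot signal-to-noise ratio.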 The following applies: small-molecule microarray, higher = more signal.
Experiment [18] deals with Noggin (protein binding on small-molecule microarray). The experiment can be described thus: small molecules binding Noggin protein – biochemical, 635/667 nm fluorescence, primary screen (AID 1095).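 Note: score merges 667 nm feature fluorescence with signal to noise over triplicate slides.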 The following applies: 635 nm fluorescence, higher = more signal.
In experiment [19] the target is Neurogenic locus notch homolog protein 3 (Homo sapiens) (UniProt Q9UM47). The experiment can be described thus: small molecules binding NOTCH3 protein – biochemical, 635/667 nm fluorescence, primary screen (AID 1096). The following applies: small-molecule microarray, 635 nm fluorescence, higher = more signal.
Experiment [20] can be described thus: probe aEGFR binding to arrayed compounds – biochemical, biotinylated probe, 635/667 nm fluorescence, primary screen (AID 1097).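 Note: probe is a biotinylated anti-EGFR antibody binding compounds printed on slides; score combines fluorescence near 667 nm and signal to noise of each spot.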 The following applies: small-molecule microarray, higher = more signal.

Sequence of Torsin-1A-interacting protein 2 (Homo sapiens) (Q8NFQ8 whole entry, looked up): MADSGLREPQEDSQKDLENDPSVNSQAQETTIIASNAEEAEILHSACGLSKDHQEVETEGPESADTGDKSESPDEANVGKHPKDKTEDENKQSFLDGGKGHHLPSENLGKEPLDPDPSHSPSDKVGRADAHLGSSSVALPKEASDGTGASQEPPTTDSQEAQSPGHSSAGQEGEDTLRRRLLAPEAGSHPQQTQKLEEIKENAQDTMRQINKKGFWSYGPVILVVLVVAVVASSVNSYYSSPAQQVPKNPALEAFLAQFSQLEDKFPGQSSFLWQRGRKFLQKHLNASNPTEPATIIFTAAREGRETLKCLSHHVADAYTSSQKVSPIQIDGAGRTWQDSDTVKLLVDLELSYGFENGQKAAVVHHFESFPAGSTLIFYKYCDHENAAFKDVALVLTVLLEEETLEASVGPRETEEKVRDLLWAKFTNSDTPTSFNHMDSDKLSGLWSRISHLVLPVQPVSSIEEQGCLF
Sequence of Neurogenic locus notch homolog protein 3 (Homo sapiens) (Q9UM47 whole entry, looked up): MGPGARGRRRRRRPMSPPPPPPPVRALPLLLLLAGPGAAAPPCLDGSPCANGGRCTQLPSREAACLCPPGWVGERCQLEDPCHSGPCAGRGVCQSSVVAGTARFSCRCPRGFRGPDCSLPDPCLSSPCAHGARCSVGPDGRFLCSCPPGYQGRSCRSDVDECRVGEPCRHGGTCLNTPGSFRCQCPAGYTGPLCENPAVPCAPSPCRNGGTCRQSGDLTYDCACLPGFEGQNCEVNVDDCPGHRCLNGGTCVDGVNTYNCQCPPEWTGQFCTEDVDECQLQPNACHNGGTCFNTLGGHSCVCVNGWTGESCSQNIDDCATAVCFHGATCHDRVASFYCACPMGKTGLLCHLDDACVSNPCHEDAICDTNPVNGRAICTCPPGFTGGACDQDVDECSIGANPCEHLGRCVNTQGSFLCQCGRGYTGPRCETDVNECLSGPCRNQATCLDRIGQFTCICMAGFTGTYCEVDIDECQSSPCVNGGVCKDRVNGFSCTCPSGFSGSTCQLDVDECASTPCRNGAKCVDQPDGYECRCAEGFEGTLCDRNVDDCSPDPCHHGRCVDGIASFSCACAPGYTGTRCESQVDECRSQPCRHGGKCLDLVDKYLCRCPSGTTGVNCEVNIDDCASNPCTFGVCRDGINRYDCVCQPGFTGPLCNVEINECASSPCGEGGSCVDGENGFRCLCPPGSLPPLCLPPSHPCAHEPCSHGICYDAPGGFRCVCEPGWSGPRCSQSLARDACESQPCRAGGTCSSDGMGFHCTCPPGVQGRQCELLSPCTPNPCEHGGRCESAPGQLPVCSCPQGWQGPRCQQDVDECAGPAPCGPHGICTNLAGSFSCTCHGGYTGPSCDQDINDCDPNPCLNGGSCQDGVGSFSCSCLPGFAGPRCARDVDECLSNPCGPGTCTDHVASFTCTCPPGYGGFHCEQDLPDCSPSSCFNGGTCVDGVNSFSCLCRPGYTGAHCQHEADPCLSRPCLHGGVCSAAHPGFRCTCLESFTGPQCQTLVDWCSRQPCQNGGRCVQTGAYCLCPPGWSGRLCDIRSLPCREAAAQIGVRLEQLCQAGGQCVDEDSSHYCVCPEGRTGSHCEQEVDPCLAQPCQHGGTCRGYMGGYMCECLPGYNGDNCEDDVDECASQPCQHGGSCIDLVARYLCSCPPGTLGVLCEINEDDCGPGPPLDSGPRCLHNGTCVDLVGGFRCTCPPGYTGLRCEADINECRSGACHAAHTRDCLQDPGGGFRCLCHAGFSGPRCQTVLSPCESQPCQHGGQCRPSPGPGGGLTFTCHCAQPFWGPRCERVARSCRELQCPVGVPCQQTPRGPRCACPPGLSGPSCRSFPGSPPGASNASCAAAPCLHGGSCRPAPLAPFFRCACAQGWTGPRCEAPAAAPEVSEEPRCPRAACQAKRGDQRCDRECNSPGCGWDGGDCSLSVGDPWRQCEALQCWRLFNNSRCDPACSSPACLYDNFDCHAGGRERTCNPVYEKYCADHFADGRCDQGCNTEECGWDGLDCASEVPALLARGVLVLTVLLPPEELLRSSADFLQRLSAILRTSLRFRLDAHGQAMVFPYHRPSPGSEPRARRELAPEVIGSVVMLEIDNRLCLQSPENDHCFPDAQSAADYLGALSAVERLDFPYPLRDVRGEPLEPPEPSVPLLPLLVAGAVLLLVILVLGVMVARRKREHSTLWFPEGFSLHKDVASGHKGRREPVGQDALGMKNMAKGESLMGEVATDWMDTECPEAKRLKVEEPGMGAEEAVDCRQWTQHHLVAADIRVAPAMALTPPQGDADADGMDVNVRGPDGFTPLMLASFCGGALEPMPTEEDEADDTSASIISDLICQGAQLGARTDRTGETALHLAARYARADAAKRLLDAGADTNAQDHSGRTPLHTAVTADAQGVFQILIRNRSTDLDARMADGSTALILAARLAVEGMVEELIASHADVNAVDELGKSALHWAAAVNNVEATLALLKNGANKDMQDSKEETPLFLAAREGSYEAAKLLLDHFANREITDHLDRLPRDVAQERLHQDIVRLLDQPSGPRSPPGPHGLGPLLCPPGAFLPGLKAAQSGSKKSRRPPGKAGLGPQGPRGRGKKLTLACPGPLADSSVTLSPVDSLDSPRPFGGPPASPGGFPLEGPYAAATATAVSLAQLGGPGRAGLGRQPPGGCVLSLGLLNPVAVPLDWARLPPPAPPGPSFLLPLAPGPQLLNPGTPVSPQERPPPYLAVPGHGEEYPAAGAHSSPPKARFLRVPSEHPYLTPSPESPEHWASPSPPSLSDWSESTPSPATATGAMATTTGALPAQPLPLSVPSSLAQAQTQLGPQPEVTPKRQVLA
Sequence of Pro-neuregulin-1, membrane-bound isoform (Homo sapiens) (Q02297 whole entry, looked up, the tested form may be a part, canonical isoform): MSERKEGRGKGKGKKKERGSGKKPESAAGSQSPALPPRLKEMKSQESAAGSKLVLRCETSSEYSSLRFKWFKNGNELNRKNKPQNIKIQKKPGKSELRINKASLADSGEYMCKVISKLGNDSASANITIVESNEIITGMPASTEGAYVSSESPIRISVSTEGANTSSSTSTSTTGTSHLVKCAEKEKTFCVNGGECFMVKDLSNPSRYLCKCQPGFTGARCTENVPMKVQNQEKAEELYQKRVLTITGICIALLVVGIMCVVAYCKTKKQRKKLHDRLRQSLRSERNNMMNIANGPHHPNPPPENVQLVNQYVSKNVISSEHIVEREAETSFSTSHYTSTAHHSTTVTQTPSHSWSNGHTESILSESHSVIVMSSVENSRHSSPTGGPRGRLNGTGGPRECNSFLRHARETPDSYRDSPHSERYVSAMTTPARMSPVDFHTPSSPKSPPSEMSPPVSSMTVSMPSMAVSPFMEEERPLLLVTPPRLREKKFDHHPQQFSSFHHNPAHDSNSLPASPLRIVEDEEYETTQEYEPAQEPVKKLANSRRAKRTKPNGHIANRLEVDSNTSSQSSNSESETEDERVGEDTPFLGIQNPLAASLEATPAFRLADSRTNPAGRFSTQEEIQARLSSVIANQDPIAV

With `CC(C)(C)OC(=O)CC[C@]1(C(=O)NCCN2CCOCC2)N=C(c2ccc(OCCCO)cc2)O[C@H]1c1ccccc1N=[N+]=[N-]`, the composite z-score in [1] is 0.85; in experiment [2] it was 1.55; in experiment [3], 0.105; in experiment [4], 0.606; in experiment [5] it was 0.1; in [6] it was 1.72. The composite z-score in [7] was found to be 1.39; in [9], 0.778; in experiment [10], 0.913; in [11], 1.49; in experiment [15], 3.38; in experiment [17], 0.373. Besides, the composite z-score was -0.238 in experiment [18], 0.412 in experiment [19] and 0.0988 in experiment [20]. For the same compound, the z-score in [8] is 4.57 (inactive); in experiment [12], -0.417 (inactive); in experiment [13] it was -0.437 (inactive); in experiment [14], -0.535 (inactive); in experiment [16], 0.102 (inactive).
As for `CC=CC(O)C1C=CC2C(=O)N(c3ccccc3)C(=O)C2N1Nc1ccccc1` (stereo not given), the composite z-score in experiment [1] is 0.393; in experiment [2] it was 0.274; in experiment [3], -0.0114; in experiment [4] it was 1.02; in experiment [5] it was 1.68; in experiment [6], 1.91. Further, the composite z-score is 1.29 in experiment [7]; 1.14 in experiment [9]; -0.0852 in [10]; 1.55 in [11]; 3.33 in experiment [15]; 0.209 in [17]. For the same compound, the values for the composite z-score in [18], in experiment [19] and in experiment [20] were 0.0919, 1.09 and 0.113, respectively. The z-score in [8] was 0.568 (inactive); in [12] it was 0.0831 (inactive); in experiment [13], -0.32 (inactive); in experiment [14], -0.474 (inactive); in experiment [16] it was 0.143 (inactive).
Turning to `CCOC(=O)C[C@H]1[C@H](OC(=O)c2ccc(-c3ccccc3)cc2)[C@@H](NC(=O)c2ccc3ccccc3n2)c2cc(OCCCO)ccc2N1C(=O)c1ccccc1`, the composite z-score is -0.497 in experiment [1]; 0.482 in experiment [2]; -0.0996 in experiment [3]; 0.618 in experiment [4]; 1.01 in experiment [5]; 0.464 in experiment [6]. Further, the composite z-score in [7] is 0.857; in [9] it was 0.579; in experiment [10], 0.113; in [11] it was 1.52; in [15], 2.11; in experiment [17] it was -0.171. In addition, the values for the composite z-score in experiment [18], in experiment [19] and in experiment [20] were 0.671, 1.05 and 0.0026, respectively. The z-score was -0.561 (inactive) in [8]; 0.617 (inactive) in experiment [12]; 0.33 (inactive) in experiment [13]; 0.976 (inactive) in experiment [14]; -0.81 (inactive) in experiment [16].
Take `Cc1ccc(S[C@]2(C(=O)NCc3ccccc3)CC(=O)N(C(C)C)[C@@H]2c2ccc(CO)cc2I)cc1`: the composite z-score in experiment [1] is 2; in experiment [2], -0.464; in [3], -0.177; in [4], -0.392; in experiment [5], -1.09; in experiment [6], 1.05. Also, the composite z-score in experiment [7] was 0.399; in experiment [9] it was 0.03; in experiment [10], 0.0623; in experiment [11], 0.448; in [15], 1.73; in [17] it was 0.299. In addition, the composite z-score in [18] is -0.466; in experiment [19], -0.44; in experiment [20] it was -0.229. Besides, the z-score was -1.16 (inactive) in experiment [8]; -2.82 (inactive) in experiment [12]; -1.38 (inactive) in experiment [13]; 0.317 (inactive) in experiment [14]; 0.349 (inactive) in [16].
For `C[C@]1(C(=O)O)c2ccccc2C(=O)N(Cc2ccccc2)[C@H]1c1ccc(CO)cc1`, the composite z-score in experiment [1] is 1.63; in experiment [2], -0.646; in [3] it was -0.116; in experiment [4], -1.03; in [5], -1.24; in experiment [6] it was 0.869. Further, the composite z-score in experiment [7] was 0.521; in [9], -0.42; in experiment [10], -0.164; in experiment [11], -1.68; in experiment [15], -0.884; in [17] it was 0.119. In addition, the values for the composite z-score in [18], in experiment [19] and in experiment [20] were -1.51, -1.9 and -0.288, respectively. In addition, the z-score in experiment [8] was -0.319 (inactive); in [12], 1.09 (inactive); in experiment [13], 0.468 (inactive); in experiment [14] it was 1.37 (inactive); in experiment [16], 0.651 (inactive).
